This is an account of results in PubChem BioAssay AID720706 (Broad Institute, 2013).

Screen size: about 350,000 compounds; about 5,500 (1.6%) were called active.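 The calls were made as follows: active = significant combined selectivity score with lowered wild-type GFP, culture density cut under 30%, mutant RFP and density less affected; inactive = any of these conditions unmet.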 The list comes from a sample in which actives are over-represented; it also holds similar structures and randomly drawn compounds.

The nature of the assay: GFP drop in mixed WT/humanized-ribosome E. coli culture – GFP/RFP fluorescence, OD600, single point, bacterial rRNA inhibitor project, primary screen (AID 720706). The following applies: E. coli WT GFP vs humanized-ribosome RFP mutants, 24 h; GFP signal change (wild-type ribosome): stronger effect = lower value, DMSO median 0, no signal -100; OD600 change: measured here: OD600 growth, DMSO median 0, no signal -100; RFP signal change: measured here: RFP humanized mutant strains, DMSO median 0, no signal -100, concentration not given here.
Regarding `CC(=O)Nc1cccc(NC(=O)c2ccc3c(c2)CCN3S(C)(=O)=O)c1`, the GFP signal change (wild-type ribosome) was -1.52% (inactive), the OD600 change was 7.81% and the RFP signal change is 5.89%.

Turning to `C[C@H](CO)N1C[C@H](C)[C@H](CN(C)C)Oc2ccc(NC(=O)c3ccncc3)cc2CC1=O`, the GFP signal change (wild-type ribosome) was 2.76% (inactive), the OD600 change came to 14.2% and the RFP signal change was 0.42%.

As to `C[C@@H]1CN([C@H](C)CO)C(=O)c2cc(-c3cncnc3)cnc2O[C@@H]1CN(C)Cc1ccc(Oc2ccccc2)cc1`, the GFP signal change (wild-type ribosome) is 1.64% (inactive), the OD600 change is 8.99% and the RFP signal change is 0.949%.

`C[C@@H]1CN([C@H](C)CO)S(=O)(=O)c2ccc(C#CC(C)(C)O)cc2O[C@@H]1CN(C)Cc1ccccc1`: the GFP signal change (wild-type ribosome) was 1.3% (inactive), the OD600 change stood at -3.23% and the RFP signal change is -1.75%.

Take `CCC(=O)N(C)C[C@@H]1Oc2ncc(-c3ccccc3OC)cc2C(=O)N([C@@H](C)CO)C[C@@H]1C`: the GFP signal change (wild-type ribosome) was -1.63% (inactive), the OD600 change is 0.66% and the RFP signal change was 1.16%.

`CO[C@@H]1CN(C)C(=O)c2ccc(NC(=O)C3CC3)cc2OC[C@H](C)N(C(C)=O)C[C@H]1C`: the GFP signal change (wild-type ribosome) is 2.84% (inactive), the OD600 change was 2.36% and the RFP signal change was -2.71%.

As for `COCC(=O)N1CC(=O)N2[C@H](C1)[C@H](c1ccc(C#CC3CCCCC3)cc1)[C@@H]2CO`, the GFP signal change (wild-type ribosome) is 2.23% (inactive), the OD600 change was 2.33% and the RFP signal change was 1.49%.

For the compound `O=C(NCC[C@H]1CC[C@H](NC(=O)C2CC2)[C@@H](CO)O1)c1cc(Cl)cc(Cl)c1`, the GFP signal change (wild-type ribosome) is -1.63% (inactive), the OD600 change came to -6.47% and the RFP signal change was -0.371%.

On to `Cc1ccc(NC(=O)Nc2cc(-c3ccccc3)nn2C)cc1Cl`, for which the GFP signal change (wild-type ribosome) was -40.1% (active), the OD600 change was 5.55% and the RFP signal change came to -13.4%.

Take `COc1ccc(NCCc2ccccn2)cc1`: the GFP signal change (wild-type ribosome) was 12.7% (inactive), the OD600 change was 10.1% and the RFP signal change was 9.18%.

In the case of `CCOC(=O)CNC(=O)/C(=C\c1ccc(F)cc1)NC(=O)c1ccccc1`, the GFP signal change (wild-type ribosome) is 7.79% (inactive), the OD600 change amounted to 7.99% and the RFP signal change is -0.754%.

As for `Cc1cc(C(=O)Nc2ccc3c(c2)C(=O)N(C)[C@@H]2CC[C@H](CC(=O)NC4CCCC4)O[C@@H]2CO3)no1`, the GFP signal change (wild-type ribosome) is 1.76% (inactive), the OD600 change was determined as 5.25% and the RFP signal change was 2.11%.

Take `O=C(Nc1cc(F)ccc1F)N1CC(=O)N2[C@H](CO)[C@@H](c3ccc(-c4cccnc4)cc3)[C@@H]2C1`: the GFP signal change (wild-type ribosome) is -12% (inactive), the OD600 change is -3.71% and the RFP signal change is -3.33%.

In the case of `COc1cc(NC(=S)NCc2ccco2)c(OC)cc1Cl`, the GFP signal change (wild-type ribosome) is 4.76% (inactive), the OD600 change was determined as 2.73% and the RFP signal change was 1.65%.

Regarding `Cn1c(SCC(=O)Nc2nccs2)nnc1-c1cccnc1`, the GFP signal change (wild-type ribosome) is 11.6% (inactive), the OD600 change was found to be 16.8% and the RFP signal change came to -1.48%.

With `COc1ccc(-n2cc(CNC3CCOCC3)c(-c3cccc(F)c3)n2)cc1`, the GFP signal change (wild-type ribosome) was -30.4% (active), the OD600 change is -24.4% and the RFP signal change is -1.67%.

On to `Cc1cc(N2CCN(C)CC2)nc2ccc(NC(=S)N3CCOCC3)cc12`, for which the GFP signal change (wild-type ribosome) is 2.14% (inactive), the OD600 change is 1.93% and the RFP signal change was -1.37%.

For `COc1cccc(NC(=O)COc2cccnc2[N+](=O)[O-])c1`, the GFP signal change (wild-type ribosome) was 2.25% (inactive), the OD600 change was 2.69% and the RFP signal change is -3.22%.

Consider `COc1ccc(N(CC(=O)N2CCCCCC2)S(=O)(=O)c2ccccc2)cc1`, for which the GFP signal change (wild-type ribosome) is -1.75% (inactive), the OD600 change came to -4.39% and the RFP signal change was found to be -2.53%.

As to `Cc1onc(-c2ccccc2Cl)c1C(=O)OCC(=O)c1ccccc1`, the GFP signal change (wild-type ribosome) was -21.5% (active), the OD600 change is 3.35% and the RFP signal change was -2.14%.

For the compound `CS(=O)(=O)N(CC(=O)N1CCN(Cc2ccccc2)CC1)c1ccc2c(c1)OCCO2`, the GFP signal change (wild-type ribosome) is 3.15% (inactive), the OD600 change was 8.73% and the RFP signal change is -8.62%.

Regarding `C[C@@H]1CN([C@H](C)CO)C(=O)Cc2cc(NS(=O)(=O)c3cn(C)cn3)ccc2O[C@@H]1CN(C)C(=O)Nc1ccccc1`, the GFP signal change (wild-type ribosome) was 6.08% (inactive), the OD600 change is 7.32% and the RFP signal change was -1.29%.

In the case of `Cc1nn(-c2ccc(F)cc2)c(Cl)c1/C=C(/CCC(=O)O)c1nc2ccccc2s1`, the GFP signal change (wild-type ribosome) was -52.2% (inactive), the OD600 change is -75.8% and the RFP signal change is -17.8%.

Turning to `COc1cccc(Cn2cc(/C=N/NC(=O)c3cc(O)cc(O)c3)c3ccccc32)c1`, the GFP signal change (wild-type ribosome) was -27.3% (active), the OD600 change was -17.9% and the RFP signal change is 2.51%.

`Cc1cccc(NC(=O)c2ccc(S(=O)(=O)N(C)c3ccccc3)cc2)n1`: the GFP signal change (wild-type ribosome) was -16.8% (active), the OD600 change was -25% and the RFP signal change worked out at 1.23%.

As to `Cc1cccc(-c2ccc([C@@H]3[C@@H](CO)N4CCCCN(S(=O)(=O)c5cccs5)C[C@H]34)cc2)c1`, the GFP signal change (wild-type ribosome) is -37.8% (active), the OD600 change is -24.1% and the RFP signal change is -1.67%.

As for `O=C(NCC[C@@H]1CC[C@@H](NC(=O)C2CCCC2)[C@H](CO)O1)c1cnccn1`, the GFP signal change (wild-type ribosome) is 3.79% (inactive), the OD600 change is 7.83% and the RFP signal change was -1.44%.

In the case of `CC(C)C[C@H](NC(=O)N1CCn2c1nc1ccccc12)C(=O)NC1CC1`, the GFP signal change (wild-type ribosome) was 0.495% (inactive), the OD600 change was 2.23% and the RFP signal change was found to be -1.23%.

With `CC(C)c1ccc(NC(=S)NC2CC3C=CC2C3)cc1` (stereo not drawn), the GFP signal change (wild-type ribosome) was -37.3% (inactive), the OD600 change is -66.8% and the RFP signal change worked out at 0.867%.

On to `COc1ccccc1C1/C(=C(/O)c2ccc(C)cc2)C(=O)C(=O)N1Cc1ccco1` (stereo not drawn), for which the GFP signal change (wild-type ribosome) is 6.88% (inactive), the OD600 change amounted to 7.9% and the RFP signal change was 1.73%.

Regarding `COc1ccccc1CCNC(=O)CSc1nnc2ccc(-c3cccnc3)nn12`, the GFP signal change (wild-type ribosome) is -2.66% (inactive), the OD600 change is 7.92% and the RFP signal change came to 10.5%.
